Measured values taken from PubChem BioAssay (Tox21).
Results filed as inconclusive are left out. Where a call stands in place of a potency, no number is given. The source made the active and inactive calls. Unless noted, calls come from the whole dose curve.

How the values were obtained:
[1] = qHTS assay to identify small molecule agonists of the sonic hedgehog signaling (Shh) pathway (AID 1259368);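 note: NIH/3T3-derived 3T3Gli1-Luc cells carrying a stable Gli1-driven firefly luciferase reporter; series mostly up to about 92 µM; nearly all actives have a fitted effect of over 15% in size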
Procedure, shortened: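 Stable NIH/3T3 Gli1-Luc reporter clone; 24 hr cpd exposure after a 4 hr settling period; luminescence endpoint.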

[2] = qHTS assay to identify small molecule antagonists of the sonic hedgehog signaling (Shh) pathway (AID 1259369); note: nearly all actives have a fitted effect of over 45% in size; note: potency is the fitted concentration of half-maximal effect
Procedure, shortened: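 Gli1 transcriptional reporter (firefly Luc) in NIH/3T3 background, conditioned-medium activated. 24hr exposure, luminescence endpoint.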

[3] = target: Estrogen receptor beta (Homo sapiens) (UniProt Q92731); assay: qHTS assay to identify small molecule antagonists of the estrogen receptor beta (ER-beta) signaling pathway (AID 1259378; active = well fitted inhibition curve with a large enough effect in the signal ratio in the repeat runs, not every such curve was filed as active; the % refers to the signal ratio; note: potency is the fitted concentration of half-maximal effect)
Procedure, shortened: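 Antagonist mode: compounds added to beta-lactamase reporter HEK293T ER-beta-UAS cells stimulated with E2 (1nM final), 16 hr at 37C. LiveBLAzer B/G FRET substrate, 2 hours room temperature, fluorescence read-out.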

[4] = qHTS assay to identify small molecule agonists of the androgen receptor (AR) signaling pathway in the presence of an antagonist - cell viability counter screen (AID 1259379; active = well fitted curve in the direction sought with a large enough effect in the repeat runs; an effect the other way counts as inactive or inconclusive;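 note: MDA-kb2 human breast cancer cells carrying an MMTV luciferase reporter; series mostly up to about 92 µM; nearly all actives have a fitted effect of over 25% in size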)
Procedure, shortened: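 Counter screen for cell viability run in parallel with the AR agonist-mode luciferase assay. MDA-kb2 cells were co-treated with nilutamide (3.0uM final) and compounds, then incubated 16 hr at 37C, and CellTiter-Fluor fluorescence was measured.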

[5] = qHTS assay to identify small molecule agonists of the estrogen receptor beta (ER-beta) signaling pathway - cell viability counter screen (AID 1259380; active = well fitted curve in the direction sought with a large enough effect in the repeat runs; an effect the other way counts as inactive or inconclusive; note: nearly all actives have a fitted effect of over 30% in size; note: potency is the fitted concentration of half-maximal effect)
Procedure, shortened: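 In this qHTS counter screen, HEK293T cells carrying an ER-beta/UAS beta-lactamase reporter, grown in 2% charcoal-stripped FBS, received compound for 16 hr; ATP-based CellTiter-Glo luminescence was then read after 30 min at room temperature.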

[6] = target: Estrogen receptor (Homo sapiens) (UniProt P03372); assay: qHTS assay to identify small molecule agonists of the estrogen receptor alpha (ER-alpha) signaling pathway in the presence of an antagonist (AID 1259383); note: top concentration of the series differs between compounds; nearly all actives have a fitted effect of over 15% in size
Procedure, shortened: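 ER-alpha agonism measured under antagonist challenge: 10.0nM ICI-182,780 (final) plus compound, 15 concentrations, 22hr, VM7Luc4E2 ERE-luciferase cells. Read by luminescence.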

[7] = qHTS assay to identify small molecule agonists or antagonists of the thyroid stimulating hormone receptor (TSHR) signaling pathway - wild type cell line counter screen (AID 1259384)
Procedure, shortened: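 Counter screen in untransfected Hek293: compounds (15-point titration, triplicate) plus phosphodiesterase inhibitor Ro20-1724 added after 18 h plating; 30 min RT. Intracellular cAMP via competitive d2/cryptate immunoassay, 1 h incubation.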

[8] = target: Thyrotropin receptor (Homo sapiens) (UniProt P16473); assay: qHTS assay to identify small molecule antagonists of the thyroid stimulating hormone receptor (TSHR) signaling pathway (AID 1259385); note: nearly all actives have a fitted effect of over 20% in size
Procedure, shortened: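 Antagonist mode: compound-treated TSHR-expressing HEK293 cells were stimulated with 1.5 ng/mL TSH (final) in presence of Ro20-1724 for 30 min at RT. HTRF cAMP detection after 1 h; each compound tested at 15 concentrations, triplicate.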

[9] = target: Progesterone receptor (Homo sapiens) (UniProt P06401); assay: qHTS assay to identify small molecule agonists of the progesterone receptor (PR) signaling pathway (AID 1346784); note: nearly all actives have a fitted effect of over 30% in size
Procedure, shortened: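 Agonist mode, quantitative HTS format in a HEK 293T line expressing a UAS-controlled beta-lactamase reporter; 16 hr compound exposure at 37C in 2% charcoal-stripped FBS, then LiveBLAzer B/G FRET fluorescence.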

[10] = target: Progesterone receptor (Homo sapiens) (UniProt P06401); assay: qHTS assay to identify small molecule antagonists of the progesterone receptor (PR) signaling pathway (AID 1346795; active = well fitted inhibition curve with a large enough effect in the signal ratio in the repeat runs, not every such curve was filed as active; the % refers to the signal ratio)
Procedure, shortened: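 HEK293T PR-UAS-bla reporter cells in charcoal-stripped serum (2%) received compound after a 6 hr settling period, followed by R5020 agonist at 1 nM final; 16 hr incubation preceded the FRET substrate step and fluorescence measurement.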

[11] = qHTS assay to identify small molecule antagonists of the TGF-beta/Smad signaling pathway - cell viability counter screen (AID 1346824; active = well fitted curve in the direction sought with a large enough effect in the repeat runs; an effect the other way counts as inactive or inconclusive; note: nearly all actives have a fitted effect of over 50% in size)
Procedure, shortened: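 Cytotoxicity counter-screen run in the same wells as the beta-lactamase Smad reporter read: CellTiter-Glo luminescence after 30 min at room temperature. HEK 293T SBE-bla cells had 5 hr compound exposure at 37 C with TGF-beta1 (0.25 ng/mL stock).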

[12] = qHTS assay to identify small molecule agonists of the TGF-beta/Smad signaling pathway - cell viability counter screen (AID 1346829; active = well fitted curve in the direction sought with a large enough effect in the repeat runs; an effect the other way counts as inactive or inconclusive; note: top concentration of the series differs between compounds; nearly all actives have a fitted effect of over 45% in size)
Procedure, shortened: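 After overnight seating at 37 C and 5% CO2, reporter cells got compounds for 5 hr and FRET substrate for 2 hr; cell viability then came from CellTiter-Glo luminescence.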

[13] = qHTS assay to identify small molecule agonists of the TGF-beta/Smad signaling pathway (AID 1346859; active = well fitted activation curve with a large enough effect in the signal ratio in the repeat runs, not every such curve was filed as active; the % refers to the signal ratio; note: series mostly up to about 77 µM)
Procedure, shortened: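 Smad-responsive beta-lactamase reporter cells (HEK 293T) received compounds from DMSO stocks after overnight attachment, were incubated 5 hr, then treated 2 hr with FRET substrate before dual-emission fluorescence measurement (405 nm excitation).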

[14] = target: Thyrotropin-releasing hormone receptor (Homo sapiens) (UniProt P34981); assay: qHTS assay to identify small molecule antagonists of the thyrotropin-releasing hormone receptor (TRHR) signaling pathway (AID 1346877; active = well fitted inhibition curve with a large enough effect in the repeat runs, not every such curve was filed as active; note: series mostly up to about 51 µM)
Procedure, shortened: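 Human TRHR in HEK293 cells; inhibition of the intracellular calcium rise triggered by 1 nM TRH was followed by fluorescence over 3 min. Compounds were run at 15 concentrations, three replicates each.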

[15] = target: Estrogen receptor beta (Homo sapiens) (UniProt Q92731); assay: qHTS assay to identify small molecule agonists of the estrogen receptor beta (ER-beta) signaling pathway (AID 1259377; active = well fitted activation curve with a large enough effect in the signal ratio in the repeat runs, not every such curve was filed as active; the % refers to the signal ratio)
Procedure, shortened: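 A UAS-controlled beta-lactamase reporter in ER-beta-UAS-bla HEK293T cells reports receptor activation. Compounds act for 16 hr at 37C in 2% charcoal-stripped serum, and a FRET substrate is read by fluorescence after 2 hours.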

[16] = qHTS assay to identify small molecule agonists of the estrogen receptor alpha (ER-alpha) signaling pathway in the presence of an antagonist - cell viability counter screen (AID 1259386; active = well fitted curve in the direction sought with a large enough effect in the repeat runs; an effect the other way counts as inactive or inconclusive;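 note: series mostly up to about 92 µM; cells exposed to compounds for 22 h at 37 °C before the viability read; nearly all actives have a fitted effect of over 30% in size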)
Procedure, shortened: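 Steps: 5-day stripped-FBS culture; seed and incubate 24hr; add ICI-182,780 (10.0nM final); pin 15-point compound titration; incubate 22hr at 37C; add CellTiter-Fluor at 21hr; read fluorescence.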

[17] = target: Androgen receptor (Homo sapiens) (UniProt P10275); assay: qHTS assay to identify small molecule agonists of the androgen receptor (AR) signaling pathway in the presence of an antagonist (AID 1259381); note: nearly all actives have a fitted effect of over 15% in size
Procedure, shortened: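 AR antagonist background: nilutamide 3.0uM final. Cell line: MDA-kb2, MMTV-driven luciferase, responsive to both AR and GR. Exposure 16hr, 37C, no CO2; ONE-Glo luminescence.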

[18] = qHTS assay to identify small molecule antagonists of the estrogen receptor beta (ER-beta) signaling pathway - cell viability counter screen (AID 1259382; active = well fitted curve in the direction sought with a large enough effect in the repeat runs; an effect the other way counts as inactive or inconclusive;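 note: HEK293T cells carrying ER-beta-UAS-bla reporter stimulated with estradiol; series mostly up to about 92 µM; nearly all actives have a fitted effect of over 55% in size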)
Procedure, shortened: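 HEK293T ER-beta-UAS-bla, 2% charcoal-stripped FBS; compounds + 1nM E2 16 hr 37C; CellTiter-Glo luminescence, 30 min RT.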

[19] = qHTS assay to identify small molecule antagonists of the progesterone receptor (PR) signaling pathway - cell viability counter screen (AID 1346798; active = well fitted curve in the direction sought with a large enough effect in the repeat runs; an effect the other way counts as inactive or inconclusive; note: nearly all actives have a fitted effect of over 50% in size; note: potency is the fitted concentration of half-maximal effect)
Procedure, shortened: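 Same-well multiplex: after 16 hr at 37C with compound and R5020 stimulation, HEK293T cells carrying a UAS-bla reporter received LiveBLAzer substrate (2 hr RT), then CellTiter-Glo (30 min RT) for luminescent viability.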

[20] = qHTS assay to identify small molecule agonists of the progesterone receptor (PR) signaling pathway - cell viability counter screen (AID 1346799); note: nearly all actives have a fitted effect of over 45% in size; note: potency is the fitted concentration of half-maximal effect
Procedure, shortened: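 Counter screen for cytotoxicity: compound-treated PR-UAS-bla HEK293T cells (16 hr, 37C, 5% CO2) were assayed with CellTiter-Glo, luminescence measured after 30 min at room temperature.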

Chain of Estrogen receptor beta (Homo sapiens) (Q92731 whole entry, looked up): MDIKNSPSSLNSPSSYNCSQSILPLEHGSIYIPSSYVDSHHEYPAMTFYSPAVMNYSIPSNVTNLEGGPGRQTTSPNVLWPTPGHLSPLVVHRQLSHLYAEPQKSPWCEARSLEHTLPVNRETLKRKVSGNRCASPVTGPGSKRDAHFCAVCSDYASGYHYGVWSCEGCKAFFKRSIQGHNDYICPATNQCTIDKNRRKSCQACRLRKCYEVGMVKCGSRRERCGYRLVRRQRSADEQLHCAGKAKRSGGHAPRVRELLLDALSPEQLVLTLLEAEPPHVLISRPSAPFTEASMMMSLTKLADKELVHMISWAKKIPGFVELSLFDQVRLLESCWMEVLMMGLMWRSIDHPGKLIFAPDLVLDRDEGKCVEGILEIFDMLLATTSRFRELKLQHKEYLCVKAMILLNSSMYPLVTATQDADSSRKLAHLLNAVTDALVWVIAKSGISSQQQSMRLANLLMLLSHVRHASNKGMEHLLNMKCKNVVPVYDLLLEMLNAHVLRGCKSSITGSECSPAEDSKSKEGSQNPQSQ
Chain of Thyrotropin-releasing hormone receptor (Homo sapiens) (P34981 whole entry, looked up): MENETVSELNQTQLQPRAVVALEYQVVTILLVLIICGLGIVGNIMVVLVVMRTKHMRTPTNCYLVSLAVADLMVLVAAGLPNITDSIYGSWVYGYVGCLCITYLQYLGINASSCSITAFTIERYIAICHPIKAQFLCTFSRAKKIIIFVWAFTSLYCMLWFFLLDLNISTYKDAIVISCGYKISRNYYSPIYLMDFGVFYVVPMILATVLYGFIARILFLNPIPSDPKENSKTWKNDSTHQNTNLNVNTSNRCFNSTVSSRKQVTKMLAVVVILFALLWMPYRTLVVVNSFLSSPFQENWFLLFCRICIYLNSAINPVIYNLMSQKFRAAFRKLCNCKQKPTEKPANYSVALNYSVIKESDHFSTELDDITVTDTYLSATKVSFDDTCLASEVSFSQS
Chain of Thyrotropin receptor (Homo sapiens) (P16473 whole entry, looked up): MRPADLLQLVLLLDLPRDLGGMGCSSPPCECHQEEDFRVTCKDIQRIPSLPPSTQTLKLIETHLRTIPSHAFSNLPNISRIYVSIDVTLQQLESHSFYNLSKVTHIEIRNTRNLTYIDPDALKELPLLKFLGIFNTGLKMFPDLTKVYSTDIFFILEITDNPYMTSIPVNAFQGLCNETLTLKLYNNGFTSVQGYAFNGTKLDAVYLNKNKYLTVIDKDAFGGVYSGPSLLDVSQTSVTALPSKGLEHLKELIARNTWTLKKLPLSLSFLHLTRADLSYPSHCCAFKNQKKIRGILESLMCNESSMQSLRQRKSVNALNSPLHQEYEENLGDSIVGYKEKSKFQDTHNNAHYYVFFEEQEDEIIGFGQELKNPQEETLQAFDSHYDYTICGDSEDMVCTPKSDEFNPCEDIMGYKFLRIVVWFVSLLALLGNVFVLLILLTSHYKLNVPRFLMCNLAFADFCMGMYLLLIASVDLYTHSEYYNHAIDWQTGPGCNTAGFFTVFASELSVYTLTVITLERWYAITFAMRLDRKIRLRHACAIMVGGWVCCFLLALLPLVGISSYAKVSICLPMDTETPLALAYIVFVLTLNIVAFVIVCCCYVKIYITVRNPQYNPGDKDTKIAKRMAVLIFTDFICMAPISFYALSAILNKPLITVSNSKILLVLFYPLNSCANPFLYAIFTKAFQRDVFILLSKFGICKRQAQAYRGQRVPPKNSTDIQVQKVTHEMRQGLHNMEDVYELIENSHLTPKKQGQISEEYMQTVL
Chain of Estrogen receptor (Homo sapiens) (P03372 whole entry, looked up): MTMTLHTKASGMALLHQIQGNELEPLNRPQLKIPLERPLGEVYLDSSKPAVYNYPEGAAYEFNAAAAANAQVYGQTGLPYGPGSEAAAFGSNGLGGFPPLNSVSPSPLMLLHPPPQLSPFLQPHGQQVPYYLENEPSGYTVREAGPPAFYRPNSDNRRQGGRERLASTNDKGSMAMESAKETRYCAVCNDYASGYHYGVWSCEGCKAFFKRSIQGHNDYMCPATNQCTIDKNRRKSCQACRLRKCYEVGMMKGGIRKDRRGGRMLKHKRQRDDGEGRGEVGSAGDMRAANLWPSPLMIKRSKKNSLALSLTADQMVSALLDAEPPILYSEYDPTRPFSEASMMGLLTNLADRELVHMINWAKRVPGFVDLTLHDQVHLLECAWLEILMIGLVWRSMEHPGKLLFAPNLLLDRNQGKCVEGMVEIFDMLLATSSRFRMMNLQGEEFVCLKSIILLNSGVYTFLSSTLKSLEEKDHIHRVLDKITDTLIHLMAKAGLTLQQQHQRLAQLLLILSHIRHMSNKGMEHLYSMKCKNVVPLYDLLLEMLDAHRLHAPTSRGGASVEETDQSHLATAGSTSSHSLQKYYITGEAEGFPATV
Chain of Progesterone receptor (Homo sapiens) (P06401 whole entry, looked up): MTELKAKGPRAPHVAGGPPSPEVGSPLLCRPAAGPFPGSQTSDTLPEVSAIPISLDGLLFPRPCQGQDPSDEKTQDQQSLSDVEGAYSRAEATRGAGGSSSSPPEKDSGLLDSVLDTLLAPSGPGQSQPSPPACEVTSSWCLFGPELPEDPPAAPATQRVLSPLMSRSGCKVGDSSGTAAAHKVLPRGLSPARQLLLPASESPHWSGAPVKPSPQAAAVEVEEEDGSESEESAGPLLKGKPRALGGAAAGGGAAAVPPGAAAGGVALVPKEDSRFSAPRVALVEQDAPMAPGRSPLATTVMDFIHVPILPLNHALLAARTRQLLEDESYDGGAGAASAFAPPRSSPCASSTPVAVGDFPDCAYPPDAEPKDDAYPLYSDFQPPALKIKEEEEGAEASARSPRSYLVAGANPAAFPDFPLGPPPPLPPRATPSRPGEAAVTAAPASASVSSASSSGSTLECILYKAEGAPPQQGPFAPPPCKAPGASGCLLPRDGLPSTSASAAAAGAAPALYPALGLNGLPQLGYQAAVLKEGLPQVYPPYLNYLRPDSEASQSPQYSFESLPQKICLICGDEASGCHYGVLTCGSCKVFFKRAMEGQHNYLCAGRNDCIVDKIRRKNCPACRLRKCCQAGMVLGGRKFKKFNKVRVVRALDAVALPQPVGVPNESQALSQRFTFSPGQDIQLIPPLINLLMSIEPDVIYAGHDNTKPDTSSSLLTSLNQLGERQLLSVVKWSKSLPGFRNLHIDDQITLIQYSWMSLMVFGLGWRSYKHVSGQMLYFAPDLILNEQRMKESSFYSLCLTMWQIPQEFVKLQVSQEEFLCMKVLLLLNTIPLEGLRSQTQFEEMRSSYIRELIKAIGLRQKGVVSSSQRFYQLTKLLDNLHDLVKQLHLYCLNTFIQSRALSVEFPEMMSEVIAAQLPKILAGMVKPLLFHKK
Chain of Androgen receptor (Homo sapiens) (P10275 whole entry, looked up): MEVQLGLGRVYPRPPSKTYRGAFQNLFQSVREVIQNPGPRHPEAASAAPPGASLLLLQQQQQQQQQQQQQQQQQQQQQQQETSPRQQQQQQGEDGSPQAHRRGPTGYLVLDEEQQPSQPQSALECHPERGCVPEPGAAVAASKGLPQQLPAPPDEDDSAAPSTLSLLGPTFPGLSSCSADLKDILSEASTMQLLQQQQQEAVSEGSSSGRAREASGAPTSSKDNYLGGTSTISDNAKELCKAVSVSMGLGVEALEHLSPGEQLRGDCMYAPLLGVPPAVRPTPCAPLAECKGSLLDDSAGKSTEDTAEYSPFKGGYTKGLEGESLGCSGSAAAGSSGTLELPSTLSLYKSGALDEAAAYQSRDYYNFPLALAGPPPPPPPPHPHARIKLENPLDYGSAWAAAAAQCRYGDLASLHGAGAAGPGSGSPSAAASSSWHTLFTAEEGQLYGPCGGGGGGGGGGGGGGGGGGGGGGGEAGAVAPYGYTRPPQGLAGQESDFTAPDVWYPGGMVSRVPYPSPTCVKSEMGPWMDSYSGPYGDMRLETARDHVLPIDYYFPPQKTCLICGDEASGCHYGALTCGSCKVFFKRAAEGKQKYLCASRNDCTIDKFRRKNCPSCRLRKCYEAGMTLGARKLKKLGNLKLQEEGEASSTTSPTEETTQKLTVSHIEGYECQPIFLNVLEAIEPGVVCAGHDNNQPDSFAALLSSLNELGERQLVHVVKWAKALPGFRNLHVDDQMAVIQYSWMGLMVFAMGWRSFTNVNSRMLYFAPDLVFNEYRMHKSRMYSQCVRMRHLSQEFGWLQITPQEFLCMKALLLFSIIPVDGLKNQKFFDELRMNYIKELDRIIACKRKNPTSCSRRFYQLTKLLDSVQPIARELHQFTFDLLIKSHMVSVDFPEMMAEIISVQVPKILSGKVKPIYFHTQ

Structure (SMILES) | Potency [1] | Potency [2] | Potency [3] | Potency [4] | Potency [5] | Potency [6] | outcome [7] | Potency [8] | Potency [9] | Potency [10] | Potency [11] | Potency [12] | Potency [13] | outcome [14] | Potency [15] | Potency [16] | Potency [17] | Potency [18] | Potency [19] | Potency [20]
Brc1cc(Br)c(Oc2cc(Br)c(Br)cc2Br)cc1Br | inactive | inactive | inactive | inactive | 29.9 µM (active) | inactive | inactive | inactive | inactive | inactive | inactive | inactive | inactive | inactive |  |  |  |  |  | 
OC[C@H]1O[C@@H](n2cnc3c(=S)nc[nH]c32)[C@H](O)[C@@H]1O | inactive | inactive |  | inactive | 2.11 µM (active) | inactive | inactive | inactive | inactive |  |  |  | inactive | inactive | inactive | inactive |  |  |  | 
OC1(c2ccccc2)CCNCC1 | inactive | inactive | inactive | inactive | inactive |  | inactive | inactive |  |  | inactive |  | inactive | inactive |  | inactive | inactive | inactive | inactive | inactive
CO/N=C(/C(=O)N[C@@H]1C(=O)N2C(C(=O)O)=C(COC(N)=O)CS[C@H]12)c1ccco1 | inactive | inactive | inactive | inactive | inactive |  | inactive | inactive |  |  | inactive | inactive | inactive | inactive | inactive | inactive |  |  | inactive | inactive
NNC(=O)CP(=O)(c1ccccc1)c1ccccc1 | inactive | inactive | inactive | inactive |  |  | inactive | inactive | inactive | inactive |  | inactive | inactive | inactive | inactive | inactive |  | inactive | inactive | inactive
O=c1[nH]c2ccc(Cl)cc2o1 | inactive | inactive | inactive | inactive | inactive | inactive | inactive | inactive | inactive | inactive | inactive | inactive | inactive |  |  | inactive |  | inactive | inactive | inactive
O[C@@H]1CO[C@H]2[C@@H]1OC[C@@H]2O | inactive | inactive | inactive | inactive | inactive | inactive | inactive | inactive | inactive | inactive | inactive | inactive | inactive | inactive |  | inactive |  | inactive | inactive | inactive
CN1C(C(=O)Nc2ccccn2)=C(O)c2sccc2S1(=O)=O | inactive | inactive | inactive | inactive | inactive | inactive |  |  | inactive | inactive | inactive | inactive | inactive | inactive |  |  |  | inactive | inactive | inactive
O=C(OC(=O)c1ccccc1)c1ccccc1 | inactive | inactive | inactive | inactive | inactive | inactive | inactive | inactive | inactive |  | inactive | inactive | inactive | inactive |  | inactive | inactive | inactive | inactive | inactive
CCC(OCCCOC)OC(C)=O (stereo unspecified) | inactive | inactive | inactive | inactive | inactive |  | inactive | inactive | inactive |  | inactive | inactive | inactive | inactive |  | inactive |  | inactive | inactive | inactive
NCCNCCO | inactive | inactive | inactive | inactive | inactive | inactive | inactive | inactive | inactive | inactive | inactive | inactive | inactive | inactive |  | inactive |  | inactive | inactive | inactive
c1csc(SSc2cccs2)c1 | inactive | 13.7 µM (active) |  |  | 13.7 µM (active) |  | inactive | inactive |  |  | inactive | inactive | inactive |  | inactive | inactive |  |  | 9.69 µM (active) | 9.69 µM (active)
O=C1Cc2ccccc2N1c1c(Cl)cccc1Cl | inactive | inactive | 54.5 µM (active) |  | 19.3 µM (active) | inactive | inactive |  |  |  | inactive | inactive | inactive |  | inactive | inactive | inactive |  |  | 
CCOC(=O)c1ccc(C#Cc2ccc3c(c2)C(C)(C)CCS3)nc1 | inactive | inactive | inactive | inactive | inactive |  | inactive | inactive |  |  | inactive | inactive |  | inactive |  | inactive |  | inactive |  | 
O=C1CCCCCCCCCCOCCCCO1 | inactive | inactive | inactive | inactive | inactive |  | inactive | inactive |  | inactive | inactive |  |  | inactive |  | inactive |  | inactive | inactive | inactive
CCCCN1CCCC1C(=O)Nc1c(C)cc(C)cc1C (stereo unspecified) | inactive | inactive |  | inactive | inactive | inactive | inactive |  | inactive |  | inactive |  | inactive | inactive | inactive | inactive |  | inactive | inactive | inactive
FC(F)(F)c1ccccc1Cl | inactive | inactive |  | inactive | inactive | inactive |  |  | inactive | inactive | inactive | inactive | inactive | inactive | inactive | inactive |  |  | inactive | inactive
CC(=O)N/N=C/c1ccc([N+](=O)[O-])o1 | inactive | 26.6 µM (active) | inactive | inactive | inactive | inactive | inactive | inactive | inactive | inactive | inactive | inactive | inactive | inactive |  | inactive |  |  | inactive | inactive
